Experiment [1] can be described thus: ATG_M_32_CIS: Attagene CIS-FACTORIAL HepG2 Assay for M32 Transcription Factor (Internal Marker) (AID 2282949).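 Further: background control marker of the multiplexed CIS panel rather than a real target.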 The settings on record: HepG2 Attagene cis-factorial M32 reporter, mRNA; actives raise or lower the signal. In short, it runs like this: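 HepG2 cells transiently transfected with multiplexed cis-regulated reporter units, dosed 24 h. Reporter mRNA quantified by RT-PCR, 6-FAM labelling, HpaI digestion and capillary electrophoresis; bidirectional fit vs DMSO.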

A short description of experiment [2]: ATG_M_06_CIS: Attagene CIS-FACTORIAL HepG2 Assay for M06 Transcription Factor (Internal Marker) (AID 2282950). The settings on record: HepG2 Attagene CIS-FACTORIAL M06 internal marker reporter; actives raise or lower the signal. The method in brief:
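HepG2 cells transiently transfected with cis-regulated multiple reporter transcription units were exposed to chemical for 24 h; reporter mRNA was quantified by RT-PCR, 6-FAM primer labelling, HpaI digestion and capillary electrophoresis, fitted bidirectionally against DMSO.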

The target of experiment [3] is Hypoxia-inducible factor 1-alpha (Homo sapiens) (UniProt Q16665). As to the kind of experiment: ATG_HIF1a_CIS: Attagene CIS-FACTORIAL HepG2 Assay for human Hypoxia Inducible Factor 1 (HIF1A) (AID 2282951). The settings on record: HepG2 Attagene cis-factorial HIF1a reporter transcription; actives raise or lower the signal. In short, it runs like this:
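In this multiplexed cell assay, HepG2 cells bearing transfected cis reporters are dosed for 24 h and reporter mRNA is read by RT-PCR plus capillary electrophoresis; signal increases and decreases are both scored against DMSO.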

Experiment [4] addresses Hepatocyte nuclear factor 6 (Homo sapiens) (UniProt Q9UBC0). As to the kind of experiment: ATG_HNF6_CIS: Attagene CIS-FACTORIAL HepG2 Assay for human Hepatocyte Nuclear Factor 6 (HNF6) (AID 2282952). The settings on record: HepG2 Attagene cis-factorial HNF6 reporter transcription; actives raise or lower the signal. In short, it runs like this:
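HepG2 cells transiently transfected with cis-element-driven multiplexed reporter units measuring endogenous transcription factor activity. After 24 h exposure, reporter mRNA quantified by RT-PCR, FAM-labelled fragments and capillary electrophoresis; bidirectional fitting versus DMSO.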

Experiment [5] deals with Heat shock factor protein 1 (Homo sapiens) (UniProt Q00613). Kind of experiment: ATG_HSE_CIS: Attagene CIS-FACTORIAL HepG2 Assay for human Heat Shock Transcription Factor 1 (HSE) (AID 2282953). The settings on record: HepG2 HSE cis-reporter, Attagene RNA transcription; actives raise or lower the signal. The method in brief:
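HepG2 cells transiently transfected with multiple reporter transcription units under cis-regulatory promoter control, measuring endogenous transcription factor activity. After 24 h chemical exposure, reporter mRNA quantified by RT-PCR, fluorescent labelling, HpaI digestion and capillary electrophoresis; bidirectional fit versus DMSO.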

Experiment [6] can be described thus: ATG_MRE_CIS: Attagene CIS-FACTORIAL HepG2 Assay for human Metal Responsive Element (MRE) (AID 2282954). The settings on record: HepG2 MRE cis-reporter transcription, Attagene multiplex; actives raise or lower the signal. The method in brief: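 Step one: transfect HepG2 with cis-regulated reporter units. Step two: dose 24 h. Step three: isolate RNA, RT-PCR, 6-FAM label, HpaI digest, capillary electrophoresis. Fit bidirectionally to DMSO.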

Experiment [7] in a line: ATG_PBREM_CIS: Attagene CIS-FACTORIAL HepG2 Assay for human Phenobarbital-responsive Enhancer Module (PBREM) (AID 2282955). The settings on record: HepG2 PBREM cis-reporter, Attagene multiplexed transcription; actives raise or lower the signal. The method in brief: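 After a 24 h incubation with test chemical, transfected HepG2 cells yield total RNA; reporter-specific RT-PCR products are fluorescently labelled, HpaI-digested and resolved by capillary electrophoresis against ROX size standards.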

The target in experiment [8] is Paired box protein Pax-6 (Homo sapiens) (UniProt P26367). As to the kind of experiment: ATG_Pax6_CIS: Attagene CIS-FACTORIAL HepG2 Assay for human Paired Box 6 (PAX6) (AID 2282956). The settings on record: HepG2 CIS-FACTORIAL PAX6 reporter transcription, RNA readout; actives raise or lower the signal. In short, it runs like this:
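HepG2 cells transiently transfected with multiplexed cis-promoter reporter units (endogenous TF activity) were dosed for 24 h. Reporter mRNA was quantified by RT-PCR, 6-FAM labeling, HpaI digestion and capillary electrophoresis; bidirectional fitting versus DMSO baseline.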

The nature of experiment [9]: ATG_PXRE_CIS: Attagene CIS-FACTORIAL HepG2 Assay for human Pregnane X Receptor Element (PXRE) (AID 2282957). The settings on record: HepG2 Attagene CIS-FACTORIAL PXRE reporter, mRNA; actives raise or lower the signal. In short, it runs like this: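 HepG2 cells transiently transfected with cis-element-driven multiplexed reporter units; after 24 h chemical exposure, reporter mRNA measured by RT-PCR, 6-FAM labelling, HpaI digestion and capillary electrophoresis. Bidirectional fitting relative to DMSO.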

Experiment [10] in a line: ATG_PPRE_CIS: Attagene CIS-FACTORIAL HepG2 Assay for human Peroxisome Proliferator-activated Response Element (PPRE) (AID 2282958). The settings on record: HepG2 PPRE cis-element reporter, Attagene transcription factor profiling; actives raise or lower the signal. The method in brief:
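Multiplexed reporter transcription units under cis-regulatory promoters were transfected into HepG2 cells to capture endogenous factor activity. A 24 h incubation preceded RNA isolation and fluorescent RT-PCR fragment analysis.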

Experiment [11] is described as follows: ATG_RORE_CIS: Attagene CIS-FACTORIAL HepG2 Assay for human RAR-related Orphan Receptor Element (RORE) (AID 2282959). The settings on record: HepG2 Attagene cis-factorial RORE reporter, mRNA; actives raise or lower the signal. The method in brief:
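Fluorescence intensity of reporter-specific cDNA fragments, separated by capillary electrophoresis, gives the signal. Source: HepG2 liver cells transiently transfected with cis-element reporters and exposed 24 h; DMSO-normalized bidirectional fit.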

Experiment [12] concerns the target Transcription factor Sp1 (Homo sapiens) (UniProt P08047). As to the kind of experiment: ATG_Sp1_CIS: Attagene CIS-FACTORIAL HepG2 Assay for human Specificity Protein 1 (Sp1) (AID 2282961). The settings on record: HepG2 Sp1 cis-reporter transcription, actives raise or lower the signal. The method in brief: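 Sp1-driven reporter mRNA, read as capillary electrophoresis fluorescence after RT-PCR, in transiently transfected HepG2 cells dosed for 24 h; signal change in either direction relative to DMSO.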

A short description of experiment [13]: ATG_SREBP_CIS: Attagene CIS-FACTORIAL HepG2 Assay for human Sterol Regulatory Element Binding (SREBP) (AID 2282962). The settings on record: HepG2 Attagene cis-factorial SREBP reporter, mRNA; actives raise or lower the signal. The method in brief:
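HepG2 cells transiently transfected with multiplexed cis-element reporter units report endogenous transcription factor activity. After 24 h of chemical exposure, reporter mRNA was quantified by RT-PCR, 6-FAM labelling, HpaI digestion and capillary electrophoresis; bidirectional fits used DMSO as baseline.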

The target in experiment [14] is Signal transducer and activator of transcription 3 (Homo sapiens) (UniProt P40763). As to the kind of experiment: ATG_STAT3_CIS: Attagene CIS-FACTORIAL HepG2 Assay for human Signal Transducer and Activator of Transcription 3 (STAT3) (AID 2282963). The settings on record: HepG2, Attagene cis-factorial STAT3 reporter transcription; actives raise or lower the signal. The method in brief:
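Transcript-level reporter assay. HepG2 transient MRTU transfection, 24 h exposure, fluorescence detection after RT-PCR and CE; DMSO baseline.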

Experiment [15] is described as follows: ATG_TA_CIS: Attagene CIS-FACTORIAL HepG2 Assay for human TA Basal Promoter (AID 2282964). The settings on record: HepG2 Attagene CIS-factorial TA basal promoter reporter; actives raise or lower the signal. The method in brief: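 HepG2 cells transiently transfected with multiplexed cis-promoter reporter units, dosed 24 h. Reporter mRNA measured by RT-PCR, 6-FAM labelling, HpaI digestion and capillary electrophoresis; bidirectional fit versus DMSO baseline, serving as background control.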

The nature of experiment [16]: ATG_TCF_b_cat_CIS: Attagene CIS-FACTORIAL HepG2 Assay for human T-Cell-Factor with beta-catenin (TCF/b-cat) (AID 2282965). The settings on record: HepG2 TCF/beta-catenin cis-reporter transcription, actives raise or lower the signal. The method in brief:
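Using capillary electrophoresis as the read-out, labelled reporter cDNA fragments from transiently transfected HepG2 were sized and quantified. Exposure lasted 24 hours; activity in either direction was referenced to DMSO.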

Experiment [17] in a line: ATG_TAL_CIS: Attagene CIS-FACTORIAL HepG2 Assay for human TAL Basal Promoter (AID 2282966).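 Further: background control endpoint measuring basal TAL promoter reporter mRNA not a specific factor.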 The settings on record: HepG2 Attagene cis-factorial TAL promoter reporter; actives raise or lower the signal. The method in brief:
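HepG2 cells transiently transfected with multiplexed cis-promoter reporter units, dosed 24 h. Reporter mRNA quantified by RT-PCR, 6-FAM labelling, HpaI digestion and capillary electrophoresis; TAL basal promoter serves as background control, fitted bidirectionally versus DMSO.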

Experiment [18] in a line: ATG_TGFb_CIS: Attagene CIS-FACTORIAL HepG2 Assay for human Transforming Growth Factor (TGF) (AID 2282967). The settings on record: HepG2 Attagene CIS TGFb reporter, mRNA transcription; actives raise or lower the signal. The method in brief:
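HepG2 cells transiently transfected with cis-promoter-driven multiplexed reporter units; 24 h compound exposure. Reporter mRNA measured by RT-PCR, 6-FAM labeling, HpaI digestion and capillary electrophoresis; bidirectional fit versus DMSO baseline.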

The nature of experiment [19]: ATG_VDRE_CIS: Attagene CIS-FACTORIAL HepG2 Assay for human Vitamin D Receptor Element (VDRE) (AID 2282968). The settings on record: HepG2 VDRE cis-reporter transcription, actives raise or lower the signal. The method in brief:
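RT-PCR/CE readout of reporter mRNA; HepG2, transient transfection, 24 h dosing; DMSO baseline; bidirectional analysis.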

The nature of experiment [20]: ATG_Sox_CIS: Attagene CIS-FACTORIAL HepG2 Assay for human SRY-box transcription factor (SOX) (AID 2282960). The settings on record: HepG2 Attagene cis-factorial SOX reporter, mRNA; actives raise or lower the signal. The method in brief: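 After 24 h of chemical treatment, transfected HepG2 reporter cells are lysed for total RNA. Transcript levels come from RT-PCR with labelled primer extension and capillary electrophoresis, analysed bidirectionally versus DMSO.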

Calls of active or inactive are those of the source. How the source made its calls: active means hit-call score of the fitted dose curve at least 0.9, where 1 is the maximum; inactive means score below 0.9.

Heat shock factor protein 1 (Homo sapiens), sequence (Q00613 whole entry, looked up): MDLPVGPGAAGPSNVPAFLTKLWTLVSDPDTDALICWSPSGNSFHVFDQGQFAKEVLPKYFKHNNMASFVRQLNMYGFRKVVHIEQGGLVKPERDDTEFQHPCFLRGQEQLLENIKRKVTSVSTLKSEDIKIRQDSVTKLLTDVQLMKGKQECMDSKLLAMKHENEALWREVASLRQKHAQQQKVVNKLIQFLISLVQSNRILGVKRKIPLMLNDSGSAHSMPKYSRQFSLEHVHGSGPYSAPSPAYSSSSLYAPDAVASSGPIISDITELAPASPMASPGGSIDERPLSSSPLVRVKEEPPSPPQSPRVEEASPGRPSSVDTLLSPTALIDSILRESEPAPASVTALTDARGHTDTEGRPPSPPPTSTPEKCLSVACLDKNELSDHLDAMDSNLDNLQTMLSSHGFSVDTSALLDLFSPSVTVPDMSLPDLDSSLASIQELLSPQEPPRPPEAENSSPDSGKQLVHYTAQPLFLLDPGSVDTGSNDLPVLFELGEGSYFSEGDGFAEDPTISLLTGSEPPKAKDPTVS
Transcription factor Sp1 (Homo sapiens), sequence (P08047 whole entry, looked up): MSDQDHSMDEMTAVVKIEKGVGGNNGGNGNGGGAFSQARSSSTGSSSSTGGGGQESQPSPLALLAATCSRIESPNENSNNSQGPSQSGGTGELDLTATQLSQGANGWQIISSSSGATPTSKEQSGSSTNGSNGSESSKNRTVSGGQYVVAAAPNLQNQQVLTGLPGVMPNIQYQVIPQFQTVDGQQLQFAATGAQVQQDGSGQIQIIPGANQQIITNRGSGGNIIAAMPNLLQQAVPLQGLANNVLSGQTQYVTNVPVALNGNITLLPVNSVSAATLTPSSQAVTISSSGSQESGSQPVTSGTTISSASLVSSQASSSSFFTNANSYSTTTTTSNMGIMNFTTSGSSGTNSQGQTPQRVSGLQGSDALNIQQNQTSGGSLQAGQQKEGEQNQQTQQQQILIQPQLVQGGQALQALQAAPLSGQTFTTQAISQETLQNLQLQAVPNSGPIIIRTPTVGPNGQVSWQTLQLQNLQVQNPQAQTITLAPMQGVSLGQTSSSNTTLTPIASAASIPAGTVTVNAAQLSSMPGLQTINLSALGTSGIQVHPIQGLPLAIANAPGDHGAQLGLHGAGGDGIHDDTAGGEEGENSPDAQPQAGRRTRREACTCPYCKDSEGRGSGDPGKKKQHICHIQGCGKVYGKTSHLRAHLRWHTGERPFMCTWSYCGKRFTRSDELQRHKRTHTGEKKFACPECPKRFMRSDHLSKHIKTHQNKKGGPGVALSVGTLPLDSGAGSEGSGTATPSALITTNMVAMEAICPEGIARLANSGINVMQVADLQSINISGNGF
Hepatocyte nuclear factor 6 (Homo sapiens), sequence (Q9UBC0 whole entry, looked up, the tested form may be a part): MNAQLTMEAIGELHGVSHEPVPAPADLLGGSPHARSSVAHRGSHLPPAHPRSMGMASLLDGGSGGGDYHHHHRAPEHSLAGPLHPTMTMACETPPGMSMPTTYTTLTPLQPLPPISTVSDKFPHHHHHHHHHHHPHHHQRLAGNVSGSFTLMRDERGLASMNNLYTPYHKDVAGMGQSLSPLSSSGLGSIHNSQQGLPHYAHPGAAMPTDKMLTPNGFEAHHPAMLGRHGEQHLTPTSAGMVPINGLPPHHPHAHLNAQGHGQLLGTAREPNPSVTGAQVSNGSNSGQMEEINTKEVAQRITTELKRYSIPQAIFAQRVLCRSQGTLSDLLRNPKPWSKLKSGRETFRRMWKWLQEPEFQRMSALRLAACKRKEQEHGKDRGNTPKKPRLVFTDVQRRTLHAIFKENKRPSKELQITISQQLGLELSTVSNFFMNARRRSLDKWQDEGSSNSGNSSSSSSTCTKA
Signal transducer and activator of transcription 3 (Homo sapiens), sequence (P40763 whole entry, looked up): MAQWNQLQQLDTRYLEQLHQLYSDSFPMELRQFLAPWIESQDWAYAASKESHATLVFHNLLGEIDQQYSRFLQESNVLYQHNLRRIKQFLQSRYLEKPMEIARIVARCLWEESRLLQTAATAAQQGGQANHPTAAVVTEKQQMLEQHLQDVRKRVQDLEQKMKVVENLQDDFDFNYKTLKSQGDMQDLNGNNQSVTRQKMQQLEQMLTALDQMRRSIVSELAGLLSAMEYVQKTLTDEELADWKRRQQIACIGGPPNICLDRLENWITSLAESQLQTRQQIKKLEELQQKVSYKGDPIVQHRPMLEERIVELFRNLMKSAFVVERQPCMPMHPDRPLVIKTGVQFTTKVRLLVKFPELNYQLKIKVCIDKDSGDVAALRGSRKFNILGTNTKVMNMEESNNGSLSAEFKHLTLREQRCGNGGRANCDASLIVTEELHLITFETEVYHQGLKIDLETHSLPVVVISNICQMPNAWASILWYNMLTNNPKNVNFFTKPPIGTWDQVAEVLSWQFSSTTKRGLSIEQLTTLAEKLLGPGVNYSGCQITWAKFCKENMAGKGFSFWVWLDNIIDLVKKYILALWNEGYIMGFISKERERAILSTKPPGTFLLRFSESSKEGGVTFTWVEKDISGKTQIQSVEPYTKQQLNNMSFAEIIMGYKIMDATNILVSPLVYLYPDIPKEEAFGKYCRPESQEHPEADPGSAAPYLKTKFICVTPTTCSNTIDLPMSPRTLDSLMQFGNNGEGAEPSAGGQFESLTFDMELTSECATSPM
Hypoxia-inducible factor 1-alpha (Homo sapiens), sequence (Q16665 whole entry, looked up): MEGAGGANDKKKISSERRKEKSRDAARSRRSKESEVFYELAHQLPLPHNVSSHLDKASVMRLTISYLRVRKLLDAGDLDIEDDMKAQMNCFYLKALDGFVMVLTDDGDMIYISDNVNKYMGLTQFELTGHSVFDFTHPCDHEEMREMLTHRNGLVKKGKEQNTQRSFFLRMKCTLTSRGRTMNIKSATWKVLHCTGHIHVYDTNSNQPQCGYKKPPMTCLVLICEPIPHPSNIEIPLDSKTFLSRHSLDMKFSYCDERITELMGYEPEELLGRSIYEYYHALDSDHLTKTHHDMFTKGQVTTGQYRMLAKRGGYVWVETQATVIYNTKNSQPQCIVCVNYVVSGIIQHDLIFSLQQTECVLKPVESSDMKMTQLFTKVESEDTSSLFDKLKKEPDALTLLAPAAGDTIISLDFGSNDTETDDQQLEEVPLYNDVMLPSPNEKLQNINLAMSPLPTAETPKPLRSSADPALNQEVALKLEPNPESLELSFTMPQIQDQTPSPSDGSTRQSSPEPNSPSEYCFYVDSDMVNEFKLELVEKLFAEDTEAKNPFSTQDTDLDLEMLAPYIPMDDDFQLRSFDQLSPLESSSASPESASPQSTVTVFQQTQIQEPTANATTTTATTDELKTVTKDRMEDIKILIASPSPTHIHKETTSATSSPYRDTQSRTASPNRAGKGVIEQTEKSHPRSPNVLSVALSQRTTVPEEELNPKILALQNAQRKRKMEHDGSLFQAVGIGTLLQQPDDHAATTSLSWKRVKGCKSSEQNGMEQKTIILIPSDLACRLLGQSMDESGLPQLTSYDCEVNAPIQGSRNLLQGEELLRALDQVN
Paired box protein Pax-6 (Homo sapiens), sequence (P26367 whole entry, looked up): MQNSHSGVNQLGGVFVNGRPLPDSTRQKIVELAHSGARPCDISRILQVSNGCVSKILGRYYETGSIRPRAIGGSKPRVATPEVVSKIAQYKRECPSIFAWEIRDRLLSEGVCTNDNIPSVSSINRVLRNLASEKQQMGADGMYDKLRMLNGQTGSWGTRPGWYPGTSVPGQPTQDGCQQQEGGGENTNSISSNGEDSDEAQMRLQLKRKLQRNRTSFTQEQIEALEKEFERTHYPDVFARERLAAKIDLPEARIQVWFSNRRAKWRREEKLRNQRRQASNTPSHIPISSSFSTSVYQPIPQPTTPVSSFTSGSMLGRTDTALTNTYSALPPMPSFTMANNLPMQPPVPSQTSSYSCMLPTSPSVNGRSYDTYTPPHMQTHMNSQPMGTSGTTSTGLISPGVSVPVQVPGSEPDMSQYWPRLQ

By AC50 is commonly meant the concentration giving half of the maximal activity seen. For `CC(C)(COCC1CO1)COCC1CO1` (stereo unspecified), the molecule was called inactive in experiment [1], in experiment [2], in experiment [3], in experiment [4], in [5] and in experiment [7]. The outcome in experiment [8], in experiment [10], in experiment [11], in experiment [12], in [13] and in experiment [14] was inactive. The molecule was classed as inactive in experiment [15], in experiment [16], in [17] and in experiment [18]. Also, the AC50 in experiment [6] was 100 µM (active); in experiment [9], 27.3 µM (active); in [19], 38.7 µM (active).
For the molecule `CC(c1ccc(O)cc1)c1ccc(O)cc1`, the result in experiment [1], in experiment [2], in experiment [3], in experiment [4], in experiment [7] and in experiment [8] was inactive. Besides, the call in [11], in [20], in experiment [12], in experiment [13], in experiment [14] and in experiment [15] was inactive. In addition, the result in experiment [16], in experiment [17] and in experiment [18] was inactive. In addition, the AC50 was 168 µM (active) in experiment [5], 100 µM (active) in experiment [6] and 27.6 µM (active) in experiment [9].
Regarding `CCCCN(CCCCO)N=O`, the molecule was classed as inactive in experiment [1], in [2], in experiment [3], in experiment [4], in experiment [5] and in experiment [6]. For the same molecule, the outcome in experiment [7], in experiment [8], in [10], in [11], in experiment [20] and in experiment [12] was inactive. Also, the molecule was classed as inactive in [14], in experiment [15], in experiment [16], in experiment [17], in [18] and in experiment [19]. Also, the AC50 in [9] was 35.3 µM (active).

For the origin of these results see PubChem BioAssay (EPA / NIEHS).
